A selection: hits, their analogues and other compounds. The true share with any hit is near 11%.
JMJD2A Tudor inh: JMJD2A Tudor domain (human) inhibition. O75164. AlphaScreen JMJD2A-Tudor / H3K4me3 peptide binding. Potency, µM (highest dose often 114 µM), for the others: top-dose activity change, negative = inhibition, most hits filed as inhibitors. hit rate 4.4% among 390,000; further: potency means the concentration at half of the fitted maximal effect; on the % scale 0 is the no-effect control and ±100 the full control effect; nearly all actives have a fitted effect of over 50% in size
BAZ2B inh: blocks human BAZ2B | AlphaScreen BAZ2B-H3K14Ac peptide displacement | Potency, µM (top dose mostly 114 µM), for the others: at the highest dose activity change, negative = inhibition, actives largely listed as inhibitors | hit rate 4.4% among 360,000; further: potency means the concentration at half of the fitted maximal effect; on the % scale 0 is the no-effect control and ±100 the full control effect; nearly all actives have a fitted effect of over 60% in size
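AlphaScreen displacement of biotin-H3(5-23)K14Ac peptide (50 nM final) from BAZ2B (50 nM final) in PBS pH 7.4, 0.01% Tween-20; complex preformed 30 min RT, then compounds (top 110 uM) 30 min RT, beads 20 min dark.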
HP1b binding inh: HP1-beta chromodomain-methylated histone interaction inhibition | AlphaScreen HP1-beta / biotin-H3K9me3 peptide binding | Potency, µM (series often up to 114 µM), without a hit: at the top dose activity change, negative = inhibition, most hits filed as inhibitors | hit rate 0.56% among 390,000; further: potency means the concentration at half of the fitted maximal effect; nearly all actives have a fitted effect of over 70% in size
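AlphaScreen: HP1-beta (50 nM) preformed 30 min with biotin-H3(1-18)K9me3 peptide (50 nM) in PBS pH 7.4, 0.01% Tween-20. Compound added for 30 min at RT, then streptavidin donor/nickel chelate acceptor beads (10 ug/mL) for 30 min.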
G9a inh: inhibitors of human histone lysine methyltransferase G9a. G9a H3K9 monomethylation, AlphaScreen, 2 h. Potency, µM (top dose mostly 102 µM), inactives show at the highest dose activity, negative = inhibition, actives largely listed as inhibitors. hit rate 8.8% among 350,000. AID 504332; further: potency means the concentration at half of the fitted maximal effect; on the % scale 0 is the no-effect control and ±100 the full control effect; nearly all actives have a fitted effect of over 75% in size
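Methyltransferase reactions run at room temperature for 2 h (20 nM enzyme, 500 nM biotin-H3K9 peptide, 20 uM SAM) after a 15 min compound preincubation; product detected by AlphaScreen beads and anti-H3K9me1 antibody.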
PI5P4K alpha inh: PI5P4K alpha (human) kinase inhibition | P48426 | PI5P4Kalpha enzyme, ADP-Glo luminescence, 60 min; active compounds read low | max response, % | hit rate 1.2% among 330,000 | AID 652105; active means max response of -50% or lower; inconclusive means between -30% and -50%; inactive means -30% or higher; further: value at the top dose of about 77 µM; on the % scale 0 is the no-effect control and ±100 the full control effect
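Reactions run in 0.038 M HEPES pH 7.4, 0.28 mM EGTA, 0.1% CHAPS and 5% DMSO, with PI5P4Kalpha, substrate, compound and 5 microM ATP final, one hour at room temperature. Readout is ADP-Glo luminescence.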
L3MBTL1 inh: inhibitors of human L3MBTL1; AID 485360; Q9Y468; Potency, µM (titrated, usually from 57.1 µM), without a hit: top-dose activity, negative = inhibition, most hits filed as inhibitors; hit rate 0.66% among 230,000; AlphaScreen L3MBTL1–H3K9me1 peptide binding; further: potency means the concentration at half of the fitted maximal effect; on the % scale 0 is the no-effect control and ±100 the full control effect; nearly all actives have a fitted effect of over 60% in size
Target sequence (Q9Y468 whole entry, looked up): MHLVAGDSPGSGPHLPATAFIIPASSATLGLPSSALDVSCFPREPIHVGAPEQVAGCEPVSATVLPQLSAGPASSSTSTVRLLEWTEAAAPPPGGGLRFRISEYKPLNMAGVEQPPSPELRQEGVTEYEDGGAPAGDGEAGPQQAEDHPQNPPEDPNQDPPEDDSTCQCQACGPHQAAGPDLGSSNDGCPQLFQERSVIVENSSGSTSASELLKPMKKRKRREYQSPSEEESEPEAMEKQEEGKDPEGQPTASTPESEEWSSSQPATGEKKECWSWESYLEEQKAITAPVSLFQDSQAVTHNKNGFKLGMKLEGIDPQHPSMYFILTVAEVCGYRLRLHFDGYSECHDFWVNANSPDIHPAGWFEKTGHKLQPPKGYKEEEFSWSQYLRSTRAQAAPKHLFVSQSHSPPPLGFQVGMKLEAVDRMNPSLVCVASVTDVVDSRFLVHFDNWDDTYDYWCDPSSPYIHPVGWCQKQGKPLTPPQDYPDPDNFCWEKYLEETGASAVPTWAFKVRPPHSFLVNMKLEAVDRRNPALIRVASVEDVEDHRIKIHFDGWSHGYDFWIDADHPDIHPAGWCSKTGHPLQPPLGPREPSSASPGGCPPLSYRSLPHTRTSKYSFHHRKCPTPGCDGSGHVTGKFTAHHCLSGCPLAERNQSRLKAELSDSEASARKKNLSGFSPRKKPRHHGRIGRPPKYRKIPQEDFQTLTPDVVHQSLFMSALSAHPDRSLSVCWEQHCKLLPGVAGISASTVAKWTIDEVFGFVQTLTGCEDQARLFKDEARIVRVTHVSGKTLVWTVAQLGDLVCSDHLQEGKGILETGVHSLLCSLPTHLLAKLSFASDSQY
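AlphaScreen assay: L3MBTL1 (50 nM final) was preincubated 30 min at room temperature with biotinylated H3(1-15)K9me1 peptide (75 nM final), then 30 min with library compounds; streptavidin donor and nickel chelate acceptor beads (10 ug/mL final) added, 30 min dark.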
Active calls of the source: *; [ ] = another dose, or the depositor's remark. Unless noted, the call rests on the fitted dose curve; in most records, active means well fitted inhibition curve with a large enough effect; inconclusive means small, poorly fitted or top-dose-only effect; inactive means no such curve, though single readings can be large or run the other way.

Screening Cc1ccccc1CS(=O)(=O)Cc1ccc(C(=O)NCc2ccc(F)cc2)o1 returned JMJD2A Tudor inh -9.5%, BAZ2B inh -0.2%, HP1b binding inh 31.9% and G9a inh -4.2%[59 µM].
`COc1ccc(N(Cc2ccccc2)N=O)cc1` gave JMJD2A Tudor inh 26.9%, BAZ2B inh 0.5%, HP1b binding inh 51.5%, G9a inh 39.8µM*, PI5P4K alpha inh 0.5 and L3MBTL1 inh 2.1%.
For Nc1ncnc(Sc2ncccn2)c1[N+](=O)[O-] the results were JMJD2A Tudor inh -19.5%, BAZ2B inh 79.4µM*, HP1b binding inh 31.4%, G9a inh inconclusive, PI5P4K alpha inh 0.8 and L3MBTL1 inh -0.6%[11.4 µM].
`COc1ccc(-n2nc([N+](=O)[O-])c(=NCCc3ccc(C)cc3)n2O)cc1` gave JMJD2A Tudor inh 50.1µM*, BAZ2B inh inconclusive, HP1b binding inh inconclusive, G9a inh inconclusive and PI5P4K alpha inh 0.5.
Screening CCc1nn(CC(=O)NCCCN2CCOCC2)c(=O)c2cc3cc(F)ccc3n12 returned JMJD2A Tudor inh -0.8%, BAZ2B inh -11.2%[57.1 µM], HP1b binding inh 65.5%, G9a inh 50.1µM* and PI5P4K alpha inh 2.3.
Screening Cc1ccc(NC(=O)C2CCCN(S(=O)(=O)c3cccc4cccnc34)C2)c(C)c1 (stereo unspecified) returned JMJD2A Tudor inh -5.6%, BAZ2B inh -3.5%, HP1b binding inh 40.6% and G9a inh 8.5%[59 µM].
COc1ccc(C(=O)NNC(=S)NC(=O)c2cccnc2)cc1 was read as JMJD2A Tudor inh -5.8%, BAZ2B inh 8.8%, HP1b binding inh 17.8%, G9a inh 12.6µM*, PI5P4K alpha inh 5.4 and L3MBTL1 inh 2.9%.
CN(C(=O)c1ccc(S(=O)(=O)c2cccc(Cl)c2)c([N+](=O)[O-])c1)C1CCCCC1 was read as JMJD2A Tudor inh inconclusive, BAZ2B inh -35.9%, HP1b binding inh -7.6%, G9a inh 31.6µM*, PI5P4K alpha inh 4.7 and L3MBTL1 inh 5.1%.
CCc1ccc(-n2nc(CO)c(C(=O)NCc3ccccc3Cl)n2)cc1 was read as JMJD2A Tudor inh -9.7%, BAZ2B inh 3.2%, HP1b binding inh 11.1% and G9a inh 9.5%[59 µM].
Cc1c(CBr)[n+](=O)c2c(n1[O-])C(Br)CCC2Br (stereo unspecified) was read as JMJD2A Tudor inh 20µM*, BAZ2B inh 28.2µM*, HP1b binding inh -26.3%, G9a inh 7.94µM*, PI5P4K alpha inh -29.3 and L3MBTL1 inh -4.8%.
`O=C(NCC1CC1)[C@@H]1C[C@H]1[C@@H](NP(=O)(c1ccccc1)c1ccccc1)c1ccccc1` gave JMJD2A Tudor inh -13.6%, BAZ2B inh -8.2%, HP1b binding inh 39.8%, G9a inh inconclusive, PI5P4K alpha inh 1.0 and L3MBTL1 inh -1.9%.
For COC(=O)c1ccc(CSc2ccc3nnc(-c4ccc(OC)cc4)n3n2)o1 the results were BAZ2B inh -6.4% and G9a inh -8.5%[59 µM].
COc1ccc(/C=C2\N=C(C)OC2=O)cc1OC was read as JMJD2A Tudor inh 1.0%, BAZ2B inh -0.5%, HP1b binding inh 10.9%, G9a inh 35.5µM* and PI5P4K alpha inh 1.5.
For CCCCCSc1nnc(-c2cc(Br)ccc2N)c(=O)[nH]1 the results were JMJD2A Tudor inh -9.4%, BAZ2B inh 2.1%, HP1b binding inh 38.9%, G9a inh 44.7µM*, PI5P4K alpha inh 3.0 and L3MBTL1 inh -0.7%.
For O=C(NCC1CCCO1)c1nn2c(C(F)(F)F)cc(-c3ccc(Br)o3)nc2c1Br (stereo unspecified) the results were JMJD2A Tudor inh -4.9%, BAZ2B inh 2.2%, HP1b binding inh -3.0%, G9a inh 50.1µM* and PI5P4K alpha inh -4.7.
For CCN(CC)S(=O)(=O)c1ccc(OC)c(NC(=O)c2cc3c(=O)n4ccccc4nc3s2)c1 the results were JMJD2A Tudor inh -10.9%, BAZ2B inh 10.5%, HP1b binding inh 24.5%, G9a inh 39.8µM*, PI5P4K alpha inh -5.3 and L3MBTL1 inh 8.2%.
For Cc1cccc(Cn2cnc3c(oc4ccccc43)c2=O)c1 the results were JMJD2A Tudor inh -18.8%, BAZ2B inh -1.6%, HP1b binding inh 0.6% and G9a inh 11.5%[59 µM].
Screening Cc1cccc(OCC(=O)Nc2cccc(-c3nc4ccccc4s3)c2)c1 returned JMJD2A Tudor inh -2.0%, BAZ2B inh 4.9%, HP1b binding inh 55.8% and G9a inh 12.9%[59 µM].
CCc1nn(CC(=O)NCCCN2CCN(C)CC2)c(=O)c2cc3sc(C)cc3n12 was read as JMJD2A Tudor inh -14.2%, BAZ2B inh -4.3%, HP1b binding inh 75.7% and PI5P4K alpha inh -2.4.
For CC(C)N(Cc1cc2ccccc2[nH]c1=O)C(=O)c1ccco1 the results were JMJD2A Tudor inh -9.0%, BAZ2B inh -8.9%, HP1b binding inh 20.0%, G9a inh 50.1µM* and PI5P4K alpha inh -1.5.
`Nc1c(N2CCCC2)cc(Cl)c2nonc12` gave JMJD2A Tudor inh inconclusive, BAZ2B inh -23.0%, HP1b binding inh -45.0%, G9a inh 4.47µM* and L3MBTL1 inh 28.2µM*.
For Fc1cccc(Cl)c1CNC(c1ccccc1)c1ccccc1 the results were JMJD2A Tudor inh 114.5%, BAZ2B inh 195.3%, HP1b binding inh 201.7% and G9a inh 23.1%[59 µM].
Screening COc1ccc(C(=O)c2c3ccc([N+](=O)[O-])cc3[n+]([O-])n2CCCC(N)=O)cc1 returned JMJD2A Tudor inh -25.7%, BAZ2B inh 0.7%, HP1b binding inh 11.0%, G9a inh 15.9%[2.33 µM], PI5P4K alpha inh -0.1 and L3MBTL1 inh -7.9%.
`CCN1/C(=C/c2ccc3cccc(C)c3[n+]2CC)Sc2ccccc21` gave JMJD2A Tudor inh -27.8%, BAZ2B inh 50.1µM*, HP1b binding inh -5.0%, G9a inh 50.1µM* and L3MBTL1 inh -10.8%.
Screening CN(C)C(=S)Nn1c(-c2ccccc2)nc2ccccc2c1=O returned JMJD2A Tudor inh -5.9%, BAZ2B inh -1.9%, HP1b binding inh 26.0%[57 µM], G9a inh -0.2%[59 µM], PI5P4K alpha inh 0.6 and L3MBTL1 inh 6.4%.
`O=S(=O)(c1cccc2ccccc12)N1CCN(c2nc(-c3cccs3)nc3ccccc23)CC1` gave JMJD2A Tudor inh -15.0% and HP1b binding inh 33.5%.
Screening Cc1sc(-n2cccc2)c(C(=O)O)c1C returned JMJD2A Tudor inh -35.6%, BAZ2B inh 50.1µM*, HP1b binding inh 27.7%, G9a inh 0.6%[59 µM] and L3MBTL1 inh -13.6%.
